Unmarked numbers belong to inactive results. The rule behind the calls is not given here.

For the assay, the system named is Phorbol Ester. Kind of assay: off-target binding and CYP inhibition panel, profiling panel, selectivity assay for GPR7 antagonist project, biochemical, Ricerca HitProfilingScreen, CYP450, set 2 (AID 540345). To be noted: Ricerca radioligand binding/CYP panel, at 10 µM, stronger effect = higher value.

Usually inhibition stands for the share of the control response that was lost under treatment. Take `COc1ccc(Oc2c(Cl)cnn(C3c4ccccc4-c4ccccc43)c2=O)cc1`: the inhibition was 0%.

(Values after PubChem BioAssay AID540345 (The Scripps Research Institute Molecular Screening Center, 2011).)
